Measurements published in PubChem BioAssay (NCI).
Several values for one entry are separate records, joined by “and”; a condition that tells them apart may be missing. Equal values may be shown once. About 79,000 compounds went through this panel and 15% of them were active in at least one assay; those are over-represented in the sample as a whole. Where a structure was tested more than once in an assay, its records may differ in their call. Activity calls are given as the source filed them. No stated cut-off is given here; in the data, active means growth inhibition above about 70%; inactive means the rest.

Assay: NCI Yeast Anticancer Drug Screen. Data for the mlh1 rad18 strain (AID 175)
Settings: S. cerevisiae mlh1 rad18 strain growth inhibition, stronger effect = higher value
Method: Growth inhibition of yeast strains with defined genetic alterations is measured as a screen for potential anti-cancer activity. Selected strains with alterations in DNA damage repair or cell cycle control were exposed to compounds and growth inhibition was measured relative to vehicle treated controls. The strain used in this assay is mlh1 rad18

[1] = at 5.0 µM (retest, dose inferred, filed as 0.5)
[2] = at 50.0 µM (retest, dose inferred, filed as 5.0)

Row | SMILES | growth inhibition [1] | growth inhibition [2] | growth inhibition (at 50.0 µM)
1 | CC(C)CCCC(C)CCC1C(=O)NC(=O)NC1=O (configuration not stated) | 13% (inactive) | 48% (inactive) | 2.7% (inactive) and -0.7% (inactive)
2 | O=C1C=C(Cl)C(=O)C=C1Cl | 11% (inactive) | 99% (active) | 99.3% (active)
3 | CCCCCCCCCCCCNCCc1ccccc1 | 99% (active) | 98% (active) | 98.8% (active)
4 | [CH3][Sn]([Br])([Br])[CH2]CCCBr | 27% (inactive) | 86% (active) | 85.1% (active)
5 | Cc1ccc(NP(=O)(Oc2ccccc2)N(CCCl)CCCl)cc1 (configuration not stated) | -10% (inactive) | -5% (inactive) | 54.6% (inactive)
6 | CC(=O)[CH-]C(=O)c1ccccc1.CC(=O)[CH-]C(=O)c1ccccc1.C[C@]12CCC(=O)C=C1CC[C@@H]1C2CC[C@@]2(C)C1CC[C@]2(C)[O-].C[C@]12CCC(=O)C=C1CC[C@@H]1C2CC[C@@]2(C)C1CC[C@]2(C)[O-].Cl.[Ti+4] (some centres not stated) | 37% (inactive) | 90% (active) | 81.2% (active)
7 | NC(C(=O)O)c1ccccc1Cl (configuration not stated) | -147% (inactive) | -106% (inactive) | 13.9% (inactive)
8 | O=C(O)c1cc[c]([Hg])cc1 | 1% (inactive) | 3% (inactive) | 38.2% (inactive)
9 | O=C(O)c1ccccc1.[Ag] | 99% (active) and 40% (inactive) | 99% (active) and 100% (active) | 90.8% (active) and 91.3% (active)
10 | Cc1ccc(S)cc1.[Pb] | 0% (inactive) | 13% (inactive) | 83.8% (active)
11 | O=c1c(O)c(-c2ccccc2)oc2ccccc12.[Pb] | 8% (inactive) | 98% (active) | 98.1% (active)
12 | CC(Cc1ccccc1)N(C)Cc1ccc(-c2ccccc2)o1 (configuration not stated) | 12% (inactive) | 91% (active) | 81.3% (active)
13 | C[C@]12Cc3conc3C(O)=C1CC[C@@H]1C2CC[C@@]2(C)C1CC[C@@H]2O (some centres not stated) | -1% (inactive) | 15% (inactive) | 78.2% (active)
14 | C[CH2][Sn]1([CH2]C)[c]2ccccc2Oc2cccc[c]21 | 99% (active) | 99% (active) | 99% (active)
